Test results as given in PubChem BioAssay (Tox21).
Inconclusive results are not listed. Entries that show only a call come without a potency. A number with no mark means an inactive call. Activity calls are given as the source filed them. Unless noted, calls come from the whole dose curve; as a rule, active = well fitted curve in the direction sought with a large enough effect in the repeat runs; inconclusive = weak or mixed curves; inactive = no such curve, though single readings can be large; an effect the other way counts as inactive or inconclusive.

What was measured:
[1] = system: thyroid hormone receptor (rat, GH3 cells); experiment: qHTS assay to identify small molecule agonists of the thyroid receptor (TR) signaling pathway (AID 743066; calls by dose curve)
[2] = qHTS assay to identify small molecule antagonists of the estrogen receptor alpha (ER-alpha) signaling pathway - cell viability counter screen (AID 743074; calls by dose curve;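 note: HEK293 cells carrying ER-alpha-UAS-bla reporter stimulated with 17beta-estradiol; nearly all actives have a fitted effect of over 45% in size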)
Aromatase (Homo sapiens) = Aromatase (Homo sapiens) (UniProt P11511); experiment: qHTS assay to identify aromatase inhibitors (AID 743083); note: nearly all actives have a fitted effect of over 55% in size
Aromatase (Homo sapiens), sequence (P11511 whole entry, looked up): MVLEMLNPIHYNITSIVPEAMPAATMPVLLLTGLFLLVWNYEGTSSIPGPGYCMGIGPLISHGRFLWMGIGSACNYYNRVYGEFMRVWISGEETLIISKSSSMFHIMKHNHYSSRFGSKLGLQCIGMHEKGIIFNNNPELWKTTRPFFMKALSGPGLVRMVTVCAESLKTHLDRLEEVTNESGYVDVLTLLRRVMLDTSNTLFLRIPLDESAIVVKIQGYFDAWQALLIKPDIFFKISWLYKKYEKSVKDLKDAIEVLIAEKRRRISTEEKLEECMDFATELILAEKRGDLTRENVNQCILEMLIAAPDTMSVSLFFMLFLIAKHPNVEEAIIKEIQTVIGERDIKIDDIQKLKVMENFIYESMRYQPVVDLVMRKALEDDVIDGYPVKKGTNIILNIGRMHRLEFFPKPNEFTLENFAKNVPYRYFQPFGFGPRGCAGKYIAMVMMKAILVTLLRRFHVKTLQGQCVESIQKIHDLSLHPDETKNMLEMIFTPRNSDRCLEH

[3] = target: Peroxisome proliferator-activated receptor gamma (Homo sapiens) (UniProt P37231); experiment: qHTS assay to identify small molecule antagonists of the peroxisome proliferator-activated receptor gamma (PPARg) signaling pathway (AID 743191; calls by dose curve; note: nearly all actives have a fitted effect of over 30% in size)
Peroxisome proliferator-activated receptor gamma (Homo sapiens), sequence (P37231 whole entry, looked up): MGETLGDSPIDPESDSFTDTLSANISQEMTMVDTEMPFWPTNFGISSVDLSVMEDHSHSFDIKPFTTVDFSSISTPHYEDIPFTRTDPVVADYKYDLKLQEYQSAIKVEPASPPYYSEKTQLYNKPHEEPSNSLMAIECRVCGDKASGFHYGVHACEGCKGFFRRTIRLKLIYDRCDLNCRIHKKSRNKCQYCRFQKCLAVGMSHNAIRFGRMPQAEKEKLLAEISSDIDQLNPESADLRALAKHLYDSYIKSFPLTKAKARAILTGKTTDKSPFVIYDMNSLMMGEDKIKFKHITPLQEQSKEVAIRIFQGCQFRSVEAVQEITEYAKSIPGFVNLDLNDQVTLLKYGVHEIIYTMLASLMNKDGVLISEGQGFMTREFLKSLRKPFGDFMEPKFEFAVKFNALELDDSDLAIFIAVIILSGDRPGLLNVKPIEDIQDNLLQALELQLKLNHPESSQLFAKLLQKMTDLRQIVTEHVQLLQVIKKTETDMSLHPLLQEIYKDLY
Summary of the method: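 Beta-lactamase reporter under UAS control in HEK293H PPARg-bla cells; compound treatment 17 h at 37C. Read-out: fluorescence intensity after 1 h room-temperature incubation with LiveBLAzer B/G FRET substrate.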

[4] = qHTS assay to identify small molecule antagonists of the peroxisome proliferator-activated receptor gamma (PPARg) signaling pathway - cell viability counter screen (AID 743194); conditions: Potency: co-treated with 50 nM rosiglitazone; note: nearly all actives have a fitted effect of over 55% in size
Summary of the method: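 Viability was measured as CellTiter-Glo luminescence in GeneBLAzer PPARg UAS-bla HEK293H cells. These cells had been exposed 17 h at 37 C to compounds together with rosiglitazone at 50 nM final, with the beta-lactamase readout taken in the same wells.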

[5] = qHTS assay for small molecule agonists of the antioxidant response element (ARE) signaling pathway - cell viability counter screen (AID 743203; calls by dose curve; note: nearly all actives have a fitted effect of over 55% in size)
Summary of the method: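 Seeded at 2,000 cells/well, ARE-bla HepG2 cells were incubated 5 hrs before compound addition. After 16 hrs of treatment at 37C with 5% CO2, CellTiter-Glo reagent was added and luminescence read 30 min later.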

[6] = qHTS assay for small molecule activators of the heat shock response signaling pathway - cell viability counter screen (AID 743209); note: nearly all actives have a fitted effect of over 50% in size
Summary of the method: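 First, HSE-bla HeLa cells were seeded at 1500 cells/well and kept overnight at 37 C. Next, compounds were pinned in and incubated 5 h. After the FRET substrate step, CellTiter-Glo was added and luminescence read 30 min later.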

[7] = qHTS assay for small molecule activators of the heat shock response signaling pathway (AID 743210; active = well fitted activation curve with a large enough effect in the signal ratio in the repeat runs, with a control signal flat, not every such curve was filed as active; the % refers to the signal ratio;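 note: HeLa cells with beta-lactamase reporter driven by heat shock elements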)
Summary of the method: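 HeLa HSE-bla cells, overnight plating; cpd in DMSO 5 h, 37 C; LiveBLAzer B/G FRET substrate 2.5 h RT; fluorescence intensity read.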

[8] = qHTS assay to identify small molecule antagonists of the thyroid receptor (TR) signaling pathway (AID 743065); note: nearly all actives have a fitted effect of over 55% in size
Summary of the method: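 Antagonism measured as loss of luciferase signal in GH3 cells stably carrying a TRE-luciferase reporter, co-treated with compound and T3 (1 nM final) for 23.5 h at 37 C. Viability was read in the same well by CellTiter-Fluor.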

[9] = qHTS assay to identify small molecule antagonists of the estrogen receptor alpha (ER-alpha) signaling pathway using the BG1 cell line - cell viability counter screen (AID 743081);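 note: compound given together with 17beta-estradiol as the ER stimulus; nearly all actives have a fitted effect of over 45% in size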
[10] = qHTS assay to identify small molecule that activate the aryl hydrocarbon receptor (AhR) signaling pathway - cell viability counter screen (AID 743086);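 note: HepG2 liver cells carrying the AhR DRE luciferase reporter; nearly all actives have a fitted effect of over 45% in size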
Summary of the method: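 Cytotoxicity counter screen: CellTiter-Fluor signal (30 min, 37 C) in 4000 HepG2 cells/well carrying the DRE-luciferase reporter, following 24 h compound exposure at 37 C.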

[11] = qHTS assay for small molecule agonists of the antioxidant response element (ARE) signaling pathway (AID 743202; active = well fitted activation curve with a large enough effect in the signal ratio in the repeat runs, not every such curve was filed as active; the % refers to the signal ratio)
Summary of the method: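 Quantitative high-throughput format in HepG2 cells bearing an integrated ARE-beta-lactamase reporter. Compound exposure lasted 16 h at 37 C, and fluorescence was read 2 h after adding LiveBLAzer B/G substrate at room temperature.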

[12] = qHTS assay to identify aromatase inhibitors - cell viability counter screen (AID 743084)
[13] = target: Aryl hydrocarbon receptor (Homo sapiens) (UniProt P35869); experiment: qHTS assay to identify small molecule that activate the aryl hydrocarbon receptor (AhR) signaling pathway (AID 743085); note: nearly all actives have a fitted effect of over 15% in size; note: potency is the fitted concentration of half-maximal effect;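 for activation: HG2L7.5c1 human HepG2 liver cells with stably integrated DRE-driven firefly reporter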
Aryl hydrocarbon receptor (Homo sapiens), sequence (P35869 whole entry, looked up): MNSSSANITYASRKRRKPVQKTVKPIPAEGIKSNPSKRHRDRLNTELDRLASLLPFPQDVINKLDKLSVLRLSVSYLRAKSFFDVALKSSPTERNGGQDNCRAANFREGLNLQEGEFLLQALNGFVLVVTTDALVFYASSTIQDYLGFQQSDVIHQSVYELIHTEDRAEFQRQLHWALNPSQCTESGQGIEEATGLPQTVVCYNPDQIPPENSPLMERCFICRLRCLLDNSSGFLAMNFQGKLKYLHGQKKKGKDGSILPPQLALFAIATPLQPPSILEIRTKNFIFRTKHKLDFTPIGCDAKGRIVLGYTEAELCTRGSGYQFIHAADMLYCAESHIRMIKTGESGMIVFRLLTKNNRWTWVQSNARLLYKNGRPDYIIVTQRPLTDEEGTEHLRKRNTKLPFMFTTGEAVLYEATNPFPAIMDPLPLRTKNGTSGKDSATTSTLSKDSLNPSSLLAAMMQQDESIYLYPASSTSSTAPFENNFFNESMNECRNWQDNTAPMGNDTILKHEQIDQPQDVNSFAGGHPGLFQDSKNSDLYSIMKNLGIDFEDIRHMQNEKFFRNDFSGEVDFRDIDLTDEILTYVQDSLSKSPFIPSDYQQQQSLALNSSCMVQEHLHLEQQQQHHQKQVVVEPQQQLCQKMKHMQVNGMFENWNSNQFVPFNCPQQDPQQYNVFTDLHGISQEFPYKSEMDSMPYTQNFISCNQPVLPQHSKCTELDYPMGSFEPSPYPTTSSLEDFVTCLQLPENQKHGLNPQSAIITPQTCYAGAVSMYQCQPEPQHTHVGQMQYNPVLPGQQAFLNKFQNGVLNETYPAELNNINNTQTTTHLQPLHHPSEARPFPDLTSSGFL
Summary of the method: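 Luminescence read-out: ONE-Glo reagent, 30 min at room temperature, in HG2L7.5c1 HepG2 reporter cells treated 24 h at 37C. Viability was measured beforehand by CellTiter-Fluor fluorescence after 30 min at 37C.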

[14] = target: Estrogen receptor (Homo sapiens) (UniProt P03372); experiment: qHTS assay to identify small molecule antagonists of the estrogen receptor alpha (ER-alpha) signaling pathway (AID 743069; active = well fitted curve in the direction sought with a large enough effect in the signal ratio in the repeat runs, not every such curve was filed as active; the % refers to the signal ratio)
Estrogen receptor (Homo sapiens), sequence (P03372 whole entry, looked up): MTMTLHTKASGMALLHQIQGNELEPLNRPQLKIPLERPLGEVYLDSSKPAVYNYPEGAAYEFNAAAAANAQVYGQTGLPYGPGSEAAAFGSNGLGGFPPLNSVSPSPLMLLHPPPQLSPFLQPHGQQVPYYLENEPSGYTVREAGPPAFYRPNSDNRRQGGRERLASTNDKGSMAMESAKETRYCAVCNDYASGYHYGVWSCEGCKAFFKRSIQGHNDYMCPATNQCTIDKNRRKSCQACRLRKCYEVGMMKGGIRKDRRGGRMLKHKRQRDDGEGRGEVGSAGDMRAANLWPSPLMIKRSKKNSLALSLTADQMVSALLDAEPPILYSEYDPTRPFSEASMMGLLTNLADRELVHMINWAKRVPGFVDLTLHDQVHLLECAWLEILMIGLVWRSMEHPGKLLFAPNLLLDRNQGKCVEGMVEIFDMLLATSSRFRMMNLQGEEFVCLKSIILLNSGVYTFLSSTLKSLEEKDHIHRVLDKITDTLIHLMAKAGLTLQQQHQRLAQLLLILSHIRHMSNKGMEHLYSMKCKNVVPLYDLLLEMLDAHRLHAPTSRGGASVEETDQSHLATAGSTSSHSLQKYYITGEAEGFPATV
Summary of the method: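 ER-alpha-UAS-bla GripTite HEK293 line; 2% charcoal-stripped FBS overnight; plated, 4 hr 37C/5% CO2; cpd in DMSO + 17beta-estradiol, 18 hr 37C; LiveBLAzer B/G FRET substrate 2 hr RT; fluorescence intensity.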

[15] = target: Estrogen receptor (Homo sapiens) (UniProt P03372); experiment: qHTS assay to identify small molecule agonists of the estrogen receptor alpha (ER-alpha) signaling pathway (AID 743075; calls by dose curve;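 note: HEK293 GripTite cells with ER-alpha and UAS-driven beta-lactamase reporter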)
[16] = target: Estrogen receptor (Homo sapiens) (UniProt P03372); experiment: qHTS assay to identify small molecule agonists of the estrogen receptor alpha (ER-alpha) signaling pathway using the BG1 cell line (AID 743079); conditions: BG1Luc4E2 cells, ERE-luciferase agonist, 22 h; at 70.3 µM (top of the series); note: nearly all actives have a fitted effect of over 20% in size
[17] = qHTS assay to identify small molecule antagonists of the estrogen receptor alpha (ER-alpha) signaling pathway using the BG1 cell line (AID 743080; calls by dose curve;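 note: BG1 cells stimulated with 17beta-estradiol alongside compound; nearly all actives have a fitted effect of over 25% in size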)
Summary of the method: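 BG1Luc4E2, endogenous ER-alpha, 4xERE-luc; 5 d charcoal-stripped FBS, phenol red free; 24 h plating; cpd + 17beta-estradiol 21.5 h, 37 C/5% CO2; CellTiter-Fluor viability 30 min, then ONE-Glo luciferase 30 min RT.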

[18] = target: Peroxisome proliferator-activated receptor gamma (Homo sapiens) (UniProt P37231); experiment: qHTS assay to identify small molecule agonists of the peroxisome proliferator-activated receptor gamma (PPARg) signaling pathway (AID 743094; active = well fitted activation curve with a large enough effect in the signal ratio in the repeat runs, not every such curve was filed as active; the % refers to the signal ratio)
Summary of the method: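 Quantitative HTS agonist mode: stable HEK293H line with UAS-beta-lactamase reporter under PPARg control, 17 h compound exposure at 37C, fluorescence after 1 h FRET substrate loading at room temperature.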

Compound: COc1cccc(C(=O)NN(C(=O)c2cc(C)cc(C)c2)C(C)(C)C)c1C
- Potency [1]: inactive
- outcome [2]: inactive
- Potency (Aromatase (Homo sapiens)): inactive
- Potency [3]: inactive
- Potency [4]: inactive
- Potency [5]: inactive
- Potency [6]: inactive
- outcome [7]: inactive

Compound: CN1C[C@@H](NS(=O)(=O)N(C)C)C[C@@H]2c3cccc4c3c(cn4C)C[C@H]21
- Potency [8]: inactive
- Potency [1]: inactive
- outcome [2]: inactive
- Potency [9]: inactive
- outcome [10]: inactive
- Potency [4]: inactive
- Potency [11]: inactive
- Potency [5]: inactive
- Potency [6]: inactive
- outcome [7]: inactive

Compound: COC(=O)C(C)Oc1ccc(Oc2ccc(Cl)cc2Cl)cc1 (stereo not given)
- Potency [1]: inactive
- outcome [2]: inactive
- Potency [9]: inactive
- Potency (Aromatase (Homo sapiens)): inactive
- Potency [12]: inactive
- Potency [13]: inactive
- outcome [10]: inactive
- Potency [3]: inactive
- Potency [11]: inactive
- Potency [5]: inactive
- Potency [6]: inactive
- outcome [7]: inactive

Compound: N#CCCC#N
- Potency [1]: inactive
- Potency [14]: inactive
- outcome [2]: inactive
- Potency [15]: inactive
- activation [16]: -3.68%
- Potency [17]: inactive
- Potency [9]: inactive
- Potency (Aromatase (Homo sapiens)): inactive
- Potency [12]: inactive
- Potency [13]: inactive
- outcome [10]: inactive
- outcome [18]: inactive
- Potency [3]: inactive
- Potency [4]: inactive
- Potency [11]: inactive
- Potency [5]: inactive
- Potency [6]: inactive

Compound: CCC(=O)C(CCN(C)C)(c1ccccc1)c1ccccc1
- Potency [3]: inactive
- Potency [4]: inactive
- Potency [11]: inactive
- Potency [5]: inactive
- Potency [6]: inactive
- outcome [7]: inactive

Compound: c1ccc(N2CCNCC2)cc1
- Potency [4]: inactive
- Potency [11]: inactive
- Potency [5]: inactive

Compound: CC1(C(=O)Nc2ccc(O)c(Cl)c2Cl)CCCCC1
- Potency [1]: inactive
- outcome [2]: inactive
- Potency [9]: inactive
- outcome [10]: inactive
- Potency [3]: inactive
- Potency [4]: inactive
- Potency [5]: inactive
- Potency [6]: inactive
- outcome [7]: inactive

Compound: OC(c1ccccc1)(c1ccccc1)C1CCNCC1
- Potency [1]: inactive
- outcome [2]: inactive
- Potency [9]: inactive
- Potency (Aromatase (Homo sapiens)): inactive
- Potency [12]: inactive
- Potency [13]: inactive
- outcome [10]: inactive
- outcome [18]: inactive
- Potency [3]: inactive
- Potency [4]: inactive
- Potency [5]: inactive
- Potency [6]: inactive
- outcome [7]: inactive

Compound: CN1CCC(N(Cc2ccccc2)c2ccccc2)CC1
- Potency [3]: inactive
- Potency [4]: inactive
- Potency [5]: inactive
- Potency [6]: inactive
- outcome [7]: inactive

Compound: CC1=C(C(=O)O)N2C(=O)[C@@H](N)[C@H]2SC1
- Potency [3]: inactive
- Potency [4]: inactive
- Potency [11]: inactive
- Potency [5]: inactive
- Potency [6]: inactive
- outcome [7]: inactive

Compound: CCCCOC(=O)c1ccccc1N
- outcome [2]: inactive
- Potency [9]: inactive
- Potency (Aromatase (Homo sapiens)): inactive
- Potency [12]: inactive
- Potency [13]: inactive
- outcome [10]: inactive
- Potency [4]: inactive
- Potency [5]: inactive
- Potency [6]: inactive
- outcome [7]: inactive

Compound: Cc1cc(C)nc(Nc2ccccc2)n1
- Potency [1]: inactive
- Potency [14]: inactive
- outcome [2]: inactive
- Potency [15]: inactive
- Potency [9]: inactive
- Potency (Aromatase (Homo sapiens)): inactive
- Potency [12]: inactive
- Potency [13]: 48.6 µM (active)
- outcome [10]: inactive
- Potency [3]: inactive
- Potency [4]: inactive
- Potency [11]: inactive
- Potency [5]: inactive
- Potency [6]: inactive

Compound: CC(=O)[C@H]1CC[C@H]2[C@@H]3CC[C@H]4C[C@H](O)CC[C@]4(C)[C@H]3C(=O)C[C@]12C
- Potency [1]: inactive
- Potency [14]: inactive
- outcome [2]: inactive
- Potency [15]: inactive
- activation [16]: 8.45%
- Potency [17]: inactive
- Potency [9]: inactive
- Potency (Aromatase (Homo sapiens)): inactive
- Potency [12]: inactive
- outcome [10]: inactive
- outcome [18]: inactive
- Potency [3]: inactive
- Potency [4]: inactive
- outcome [7]: inactive

Compound: COc1cc(OC)nc(NC(=O)NS(=O)(=O)c2ncccc2OCC(F)(F)F)n1
- Potency [14]: inactive
- outcome [2]: inactive
- Potency [15]: inactive
- Potency [17]: inactive
- Potency [9]: inactive
- Potency (Aromatase (Homo sapiens)): inactive
- Potency [12]: inactive
- outcome [10]: inactive
- outcome [18]: inactive
- Potency [3]: inactive
- Potency [4]: inactive
- Potency [11]: inactive
- Potency [5]: inactive
- Potency [6]: inactive
- outcome [7]: inactive

Compound: CC1COC2(c3ccccc3Cl)c3cc(Cl)ccc3NC(=O)CN12 (stereo not given)
- Potency [3]: inactive
- Potency [4]: inactive
- Potency [6]: inactive
